The whole screen tested about 16,000 compounds, of which about 5,100 (32%) were called active. Another 25% or so got no clear call; they are omitted. This is one part of the list. Unmarked numbers belong to inactive results. The call rests on the fitted dose curve; in most records, active means well fitted curve in the direction sought with a large enough effect; inconclusive means small, poorly fitted or top-dose-only effect, or effect the other way; inactive means no such curve, though single readings can be large or run the other way.
On the % scale 0 is the no-effect control and ±100 the full control effect.

Chain of Cytochrome P450 3A4 (Homo sapiens) (P08684 whole entry, looked up): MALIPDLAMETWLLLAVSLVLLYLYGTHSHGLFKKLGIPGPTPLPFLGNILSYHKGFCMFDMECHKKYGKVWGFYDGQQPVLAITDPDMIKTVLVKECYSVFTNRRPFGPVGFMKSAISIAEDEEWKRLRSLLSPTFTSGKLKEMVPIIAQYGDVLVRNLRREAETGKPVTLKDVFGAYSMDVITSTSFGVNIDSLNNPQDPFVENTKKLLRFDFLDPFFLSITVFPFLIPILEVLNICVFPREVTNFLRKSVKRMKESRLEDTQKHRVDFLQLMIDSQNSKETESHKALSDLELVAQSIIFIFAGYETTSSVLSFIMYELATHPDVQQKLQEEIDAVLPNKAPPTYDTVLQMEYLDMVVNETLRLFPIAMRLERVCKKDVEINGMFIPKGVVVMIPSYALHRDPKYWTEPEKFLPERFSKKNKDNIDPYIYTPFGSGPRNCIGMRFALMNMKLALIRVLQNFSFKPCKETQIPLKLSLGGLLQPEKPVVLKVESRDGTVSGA

This test addresses Cytochrome P450 3A4 (Homo sapiens) (UniProt P08684). Briefly: Cytochrome panel assay with activity outcomes. To be noted: recombinant CYP, pro-luciferin dealkylation, luminescence, p450-cyp3a4; series mostly up to 57.1 µM; activity, negative = inhibition: at the top concentration.
Regarding `CCOc1ccc2nc3cc(N=Nc4ccc(N)nc4N)ccc3c(N)c2c1`, the activity, negative = inhibition was -19% [at 11.4 µM].

`CCC(C)NC(=O)C1CC(c2ccc(OC)cc2)=NO1` (centres undefined): the “activity, negative = inhibition” value was 20.4%.

Turning to `COCCNC(=O)[C@H](C)[C@H]1C[C@]1(C)[C@H](NC(=O)OCc1ccccc1)c1ccccc1`, the half-maximal activity concentration (AC50) was 3.16 µM (active).

Take `COCCNc1ncncc1-c1c(C)noc1C`: the AC50 is 5.01 µM (active).

On to `Cn1nc(C(F)(F)F)c(/C=N/OCc2c(Cl)cccc2Cl)c1Cl`, for which the “activity, negative = inhibition” value was -24.6%.

With `Cc1c(C(=O)N2CCCCCC2)nnn1-c1nonc1N`, the AC50 is 11.2 µM (active).

Take `O=C(O)c1cscc1Cc1cccs1`: the activity, negative = inhibition was 17.7% [at 11.4 µM].

For `CCOc1ccc(-c2nn(-c3ccccc3)cc2/C=C2\SC(N)=NC2=O)cc1C`, the “activity, negative = inhibition” value is 0.0129%.

Take `O=C(Nc1cccc2ccccc12)c1cn(-c2ccccc2)nc1-c1cccs1`: the AC50 was 7.94 µM (active).

In the case of `COc1ccc(CNc2ccnc(-c3ccccc3C(F)(F)F)n2)c(OC)c1`, the AC50 is 3.16 µM (active).

With `COc1ccc(CNc2ncnc3ccc(-c4c(C)noc4C)cc23)c(OC)c1`, the AC50 was 3.16 µM (active).

Consider `CCCn1nc2cc(C(=O)NCc3ccc4c(c3)OCO4)ccc2c1OCC`, for which the activity, negative = inhibition was 32.6% [at 2.29 µM].

For `CCC(C)n1c(NC(=O)c2ccccc2)c(C#N)c2nc3ccccc3nc21` (centres undefined), the AC50 entry is “inactive”.

Regarding `CC(Sc1ccc2c(c1)OCCO2)C(=O)Nc1ncc(Cl)cc1Cl` (centres undefined), the AC50 is 14.1 µM (active).

Turning to `COCC(=O)N1CCC2(CCCN(c3ncccn3)C2)CC1`, the “activity, negative = inhibition” value was -6.09%.

For the compound `COc1cccc(Nc2ncc3nc(-c4cccs4)c(=O)n(CCC#N)c3n2)c1`, the AC50 is 6.31 µM (active).

Consider `O[C@H](COc1ccccc1)CN1CCCCC1`, for which the activity, negative = inhibition is -3.03% [at 11.4 µM].

Regarding `CCOc1ccc(/C(O)=C2/C(=O)C(=O)N(CCOCCO)C2c2cccnc2)cc1` (centres undefined), the “activity, negative = inhibition” value is -16%.

For `O=c1cc(-c2ccccc2)[nH]n1-c1ccc([N+](=O)[O-])cc1`, the half-maximal activity concentration (AC50) is 14.1 µM (active).

Take `O=C(O)CN=C1NC2(CCCC2)Cc2ccccc21`: the “activity, negative = inhibition” value was 1.63%.

On to `CCc1c2c(nc3cccc(OC)c13)OC(CC)C2` (centres undefined), for which the “activity, negative = inhibition” value is -7.79%.

As for `N#CCCn1c(=O)c(-c2ccccc2)nc2cnc(Oc3cccc(Cl)c3)nc21`, the “activity, negative = inhibition” value was -11.9%.

For `O=c1[nH]c2cc(Cl)ccc2c(O)c1-c1cccc(Oc2ccccc2)c1`, the “activity, negative = inhibition” value is -19.3%.

As to `O=C(Nc1cnn(Cc2ccc(Cl)cc2Cl)c1)c1cc(-c2cccs2)on1`, the AC50 was 10 µM (active).

For `CO[C@H]1COC(=O)[C@@H](Cc2ccccc2)NC(=O)[C@@H](C)COC(=O)CCC[C@@H]1C`, the AC50 was 3.16 µM (active).

On to `CC1CC/C(=C\c2ccc3c(c2)OCO3)C(=O)/C1=C/c1ccc2c(c1)OCO2` (centres undefined), for which the AC50 is 1.58 µM (active).

In the case of `Cc1ccc(C)c(C(=N)c2ccccc2Cc2ccccc2)c1`, the AC50 was 3.98 µM (active).

Regarding `COc1ccc(NC(C)=O)cc1NC(=O)CN1CCN(CC(=O)Nc2ccccc2Cl)CC1`, the AC50 is 12.6 µM (active).

For `CN(Cc1ccco1)c1cc(-c2ccccc2Cl)ncn1`, the “activity, negative = inhibition” value was 16.5%.

With `CC(CO)(CO)N=Cc1cc(I)cc(I)c1O`, the “activity, negative = inhibition” value is -15.2% [at 11.4 µM].

In the case of `COc1ccc(Oc2c(Cl)cnn(-c3ccccc3)c2=O)cc1`, the concentration at half-maximal activity (AC50) is 14.1 µM (active).

For the compound `CC(=O)c1c(C)[nH]c(C(=O)COc2ccc(C#N)cc2)c1C`, the AC50 is 3.16 µM (active).

Regarding `COc1ccc(NC(=O)C2(c3ccc(NC(=O)c4ccc(OC(C)=O)cc4)cc3)CCCC2)cc1`, the “activity, negative = inhibition” value was -14.1%.

As for `Cc1ccc(S(=O)(=O)CCc2nnc(NC(=O)COc3cccc(C)c3)s2)cc1`, the AC50 was 2.82 µM (active).

Regarding `CCCn1nnnc1-c1cccc(Cl)c1`, the “activity, negative = inhibition” value is -8.36%.

On to `CC1Cc2ccccc2N1C(=O)CN1C(=O)COc2ccccc21` (centres undefined), for which the activity, negative = inhibition was -6.97% [at 2.29 µM].

Regarding `N#CC1(Nc2ccc(-c3ccc(NC4(C#N)CCCC4)cc3)cc2)CCCC1`, the activity, negative = inhibition was -20.9% [at 11.4 µM].

On to `CCOCCn1c(CN(Cc2ccccc2)Cc2ccccc2)nc2c1c(=O)[nH]c(=O)n2C`, for which the concentration at half-maximal activity (AC50) is 15.8 µM (active).

In the case of `CSC(N)=NCCC[C@@H](N)C(=O)O`, the “activity, negative = inhibition” value was -22.9%.

Turning to `Cc1ccnc(NCn2nnc3ccccc32)c1`, the “activity, negative = inhibition” value was -7.54%.

As to `CN(Cc1ccco1)c1ncnc2ccc(-c3cccnc3)cc12`, the AC50 is 3.98 µM (active).

For `CC12COC3(C(=O)Nc4nccs4)CC1CCC32C` (centres undefined), the AC50 is 14.1 µM (active).

As for `CC(C)(C)NC(=O)C(Cc1ccccc1)NS(=O)(=O)c1ccc2c(c1)CCC(=O)N2` (centres undefined), the half-maximal activity concentration (AC50) was 3.16 µM (active).

Turning to `c1ccc(CNc2ncncc2-c2cccnc2)cc1`, the AC50 is 1.26 µM (active).

Take `COCC(=O)N1CCC2(CC1)CCN(c1ncccn1)CC2`: the “activity, negative = inhibition” value is -11.9%.

Regarding `CC(C)c1nnc(NC(=O)c2sc3ccccc3c2Cl)s1`, the “activity, negative = inhibition” value was 7.5%.

Take `Cc1ccc(OC(=O)N2CCOCC2)cc1`: the “activity, negative = inhibition” value is -1.91%.

Take `Cc1onc(-c2ccccc2Cl)c1C(=O)Nc1nnc(Cc2ccc(Cl)cc2)s1`: the AC50 was 3.16 µM (active).

For `Nc1ncnc2c1ncn2C[C@@H](O)C(=O)O`, the activity, negative = inhibition is 1.58% [at 11.4 µM].

A word on the AC50: it is the midpoint of the concentration-response curve, whichever way the signal moves.

These data come from PubChem BioAssay AID1851 (National Center for Advancing Translational Sciences (NCATS), 2009).
